Bioassay records deposited in PubChem by National Center for Advancing Translational Sciences (NCATS).
Rows were chosen to be rich in hits. Some 7.3% of all compounds tested hit in one or more screens of this group.
Rab9 promoter act = activators of Rab9 promoter; Huh7 Rab9 promoter-luciferase reporter, luminescence, 24 h; AID 485297; Potency, µM (doses to about 9.22 µM), for the others: at the highest dose activation, negative = inhibition, most hits filed as activators; hit rate 2.8% among 320,000; note: % of control where 0% means no effect; nearly all actives have a fitted effect of over 60% in size
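Using Huh7 cells stably transfected with Rab9 promoter–luciferase, compounds were incubated 24 h at 37 °C, 5% CO2; luciferase luminescence was read 10 min after reagent addition.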
ELG1 genotox = genotoxicity induction in ELG1-luciferase HEK293T cells; Potency, µM (highest dose often 46 µM), without a hit: top-dose activity change, positive = activation, hits mostly activators; hit rate 1.3% among 330,000; HEK293T ELG1-luciferase reporter, luminescence, 16 h; AID 504466; note: % of control where 0% means no effect; nearly all actives have a fitted effect of over 60% in size
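Step 1: seed 2,000 HEK293T ELG1-luciferase cells per well. Step 2: add compound or DMSO, incubate 16 hr at 37 °C. Step 3: ONE-Glo, 30 min at room temperature, read luminescence.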
Luc counter = blocks Kinase-Glo luciferase, a counter-screen artifact. Q27757. Kinase-Glo luciferase, ATP luminescence, 8 min. Potency, µM (titrated, usually from 38.3 µM), without a hit: at the top dose activity change, negative = inhibition, hits mostly inhibitors. hit rate 0.28% among 200,000; note: % is set by controls: 0 for no effect and ±100 for the full control effect; nearly all actives have a fitted effect of over 60% in size
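Kinase-Glo luciferase light output from ATP and luciferin was measured with 10 uM ATP, within the enzyme's linear range. Buffer: 50 mM imidazole pH 7.2, 50 mM KCl, 7 mM MgCl2, 0.01% Tween 20, 0.05% BSA; luminescence read after 8 min at ambient temperature.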
SMN2 splice enh = increases expression of the SMN2 splice variant; HEK293 SMN2-luciferase splicing reporter, luminescence, 30-36 h; Potency, µM (highest dose often 46.1 µM), without a hit: at the highest dose activity change, positive = activation, actives largely listed as activators; hit rate 2.8% among 210,000; AID 1458; note: % of control where 0% means no effect; nearly all actives have a fitted effect of over 55% in size
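qHTS luciferase splicing reporter: luminescence rises when SMN2 exon 7 is included in transfected HEK293 cells. Compound exposure lasted 30-36 h at 37C, with 4.5 mM final sodium butyrate as control, followed by a ONE-Glo read.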
NPC1 promoter act = NPC1 promoter activation. Huh7 NPC1 promoter luciferase reporter, 24 h. Potency, µM (series often up to 9.22 µM), without a hit: at the top dose activation, most hits filed as activators. hit rate 2.4% among 320,000. AID 485313; note: % of control where 0% means no effect; nearly all actives have a fitted effect of over 60% in size
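Compounds in DMSO were transferred onto Huh7 NPC1-luciferase reporter cells pre-incubated 2 h; after 24 h at 37 °C, Amplite reagent was dispensed and luminescence recorded 10 min later.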
FLuc counter = inhibits or activates purified firefly luciferase, miR-21 counter-screen; purified FLuc, Km substrates, luminescence inhibition; P08659; Potency, µM (top dose mostly 57.5 µM), for the others: at the top dose activity change, negative = inhibition, actives largely listed as inhibitors; hit rate 6.9% among 360,000;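 note: plate controls were vehicle for no effect and reference inhibitor for full effect; nearly all actives have a fitted effect of over 55% in size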
Target sequence (P08659 whole entry, looked up): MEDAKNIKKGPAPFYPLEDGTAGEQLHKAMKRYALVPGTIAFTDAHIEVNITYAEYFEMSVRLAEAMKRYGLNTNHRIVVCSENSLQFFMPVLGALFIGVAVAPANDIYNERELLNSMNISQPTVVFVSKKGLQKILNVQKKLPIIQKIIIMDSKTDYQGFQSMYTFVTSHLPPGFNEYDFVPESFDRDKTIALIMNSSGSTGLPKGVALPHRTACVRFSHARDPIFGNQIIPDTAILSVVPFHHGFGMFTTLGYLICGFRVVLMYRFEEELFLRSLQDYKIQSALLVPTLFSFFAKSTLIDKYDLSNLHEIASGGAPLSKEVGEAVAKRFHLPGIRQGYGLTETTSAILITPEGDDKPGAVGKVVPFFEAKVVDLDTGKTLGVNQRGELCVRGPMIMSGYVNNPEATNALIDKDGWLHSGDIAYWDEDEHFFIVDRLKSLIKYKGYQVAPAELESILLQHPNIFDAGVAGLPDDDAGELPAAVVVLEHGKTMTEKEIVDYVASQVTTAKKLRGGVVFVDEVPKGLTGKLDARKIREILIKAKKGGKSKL
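Purified P. pyralis luciferase, 10 nM final, with Km-level 10 uM D-luciferin and 10 uM ATP in 50 mM Tris acetate pH 7.5, 10 mM Mg acetate, 0.01% Tween-20, 0.05% BSA; 6-point qHTS titration about 60 µM downward; luminescence read.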
Numbers without * were called inactive; ? = inconclusive; · = no result given; [ ] = another dose, or the depositor's remark. Calls come from the whole dose curve; as a rule, active = well fitted curve in the direction sought with a large enough effect; inconclusive = small, poorly fitted or top-dose-only effect, or another doubt; inactive = no such curve, though single readings can be large; an effect the other way counts as inactive or inconclusive. Potency is the fitted concentration of half-maximal effect.

SMILES	Rab9 promoter act	ELG1 genotox	Luc counter	SMN2 splice enh	NPC1 promoter act	FLuc counter
COc1cccc(N=Nc2c(N)[nH][nH]c2=O)c1	27.8%	?	-12.7%	10µM*	25.1%	15.1µM*
O=[N+]([O-])c1ccc(N=NNc2ccccc2)cc1	?	10.1%	-1.3%	15.8µM*	26.1%	?
Cc1ccnc(N/N=C/c2ccco2)n1	26.0%	?	-5.1%	?	?	16.9µM*
Cc1cccc(C(=O)Nc2cccnc2Cl)c1	9.0%	15.8%	·	·	1.9%	?
CCOc1ccccc1OC(=O)c1cc2ccccc2oc1=O	-4.3%	5.2%	-0.4%	3.5%	1.9%	?
CC(=O)Nc1cc(-c2nc3ccccc3o2)ccc1Cl	?	?	·	·	14.9%	16.9µM*
Cc1ccc(NC(=S)/N=C(\N)Nc2nc(C)c3ccccc3n2)cc1C	-9.6%	-1.5%	1.1%	-28.9%	-8.3%	10.7µM*
CCOC(=O)c1ccc(NC(=O)c2ccc3c(c2)CCN3S(=O)(=O)c2ccc(Cl)cc2)cc1	·	·	·	8.8%	·	0.6%
Cc1cc(-c2ccccc2)n2nc(-c3ccc(Cl)cc3)cc2n1	·	·	·	·	·	-1.8%
CC1(C)NC(=O)N(CC(=O)OCc2cc(=O)n3cc(Br)ccc3n2)C1=O	6.2%	1.4%	2.4%	16.9%	-4.6%	-1.3%
COc1ccc2nc(NC(=O)C3CCCO3)sc2c1 (stereo not drawn)	?	?	-4.2%	·	1.12µM*	9.53µM*
COc1ccc(NC(=O)CN(C)C(=O)c2cc(-c3ccco3)nc3ccccc23)cc1	-1.1%	-9.3%	·	·	-3.1%	16.9µM*
Cc1ccccc1-c1nc(CS(=O)(=O)CC(=O)NCc2cccc(Cl)c2)c(C)o1	·	·	·	2.7%	·	-8.4%
C=CCNC(=O)c1cc2c(=O)n3ccccc3nc2s1	1.78µM*	?	·	·	2.51µM*	16.9µM*
Cc1ccc(NCc2ccccc2-c2nnc(-c3ccccc3Cl)o2)c(C)c1	·	·	·	11.5%	·	?
C1=Nc2ccccc2CN1c1ccccc1	?	?	-16.4%	7.94µM*	?	15.1µM*
COc1ccc(C(=O)NN/C(=N/S(=O)(=O)c2ccc(C)cc2)c2ccccc2)cc1	2.51µM*	?	·	·	2.82µM*	5.36µM*
Oc1cccc(/C=C/c2ccc3cccc(O)c3n2)c1	13.3%	?	·	·	?	1.51µM*
Oc1ccc(Cl)cc1C1=NNC(c2cccs2)C1 (stereo not drawn)	7.5%	-15.6%	·	·	-5.0%	?
Cc1ccc(N/C=C/C(=O)c2cccs2)cc1	0.141µM*	0.164µM*	?	2µM*	?	0.12µM*
Cc1ccc(C)c(NC(=O)Cn2c(SCC(=O)NCc3ccccc3)nc3ccccc32)c1	·	·	·	·	·	-5.0%
CCc1ccccc1Nc1nn2c(=O)c3ccc(C(=O)NCCCOC(C)C)cc3nc2s1	-6.4%	·	·	·	0.2%	3.1%
COc1cc(O)c2c(=O)cc(-c3ccccc3)oc2c1	26.5%	?	-2.4%	·	?	?
CCCc1cc(=O)n2[nH]c(-c3ccc(Br)cc3)cc2n1	3.55µM*	17.3%	0.9%	11.2µM*	?	?
COc1ccc(S(=O)(=O)NCc2cccn2Cc2cccc(C)c2)cc1OC	·	·	·	·	·	2.6%
C/C(Cl)=C/CSc1nn2c(=O)c3ccccc3nc2s1	?	?	-6.5%	26.8%	?	12µM*
COc1ccc(OC)c(-c2csc(NC(=O)CSc3ccc(Br)cc3)n2)c1	-3.3%	-2.5%	1.8%	-13.3%	-0.5%	-2.0%
